Screening results deposited in PubChem BioAssay by National Center for Advancing Translational Sciences (NCATS).
Tau fibril ThT: qHTS for Inhibitors of Tau Fibril Formation, Thioflavin T Binding. Potency, µM (top dose mostly 57.4 µM), without a hit: top-dose activity, negative = inhibition, hits mostly inhibitors. 270,000 compounds, 2.1% hits. recombinant tau K18 P301L, heparin-induced fibrillization, ThT fluorescence; note: nearly all actives have a fitted effect of over 55% in size
Target sequence (P10636 561-689 P618L limits assumed): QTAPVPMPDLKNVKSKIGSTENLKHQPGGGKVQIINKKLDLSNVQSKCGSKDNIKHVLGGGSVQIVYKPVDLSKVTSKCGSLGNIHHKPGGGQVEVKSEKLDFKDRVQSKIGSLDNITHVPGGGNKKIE
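Recombinant human tau K18 fragment […] carrying P301L, 15 uM unlabeled plus 0.24 uM Alexa 594-labeled, was fibrillized with 20 uM heparin in 100 mM sodium acetate pH 7 for 6 hr at 37 C; 30 uM ThT fluorescence read after 1 hr.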
TR SRC2 fluor cs: Total Fluorescence Counterscreen for Inhibitors of the Interaction of Thyroid Hormone Receptor and Steroid Receptor Coregulator 2 | TRb/SRC2 Texas Red total fluorescence interference | Potency, µM (doses to about 106 µM), for the others: at the highest dose fluorescence change, negative = quenching | 280,000 compounds, 0.29% hits; active = well fitted curve in either direction with a large enough effect; inconclusive = small, poorly fitted or top-dose-only effect
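Human TRβ ligand-binding domain (0.6 uM) and Texas Red SRC2 peptide (20 nM) in Tris buffer with 1 uM T3 and 5% DMSO were incubated with pinned compound for 5 hr at ambient temperature. Total fluorescence was computed as S + 2P (555/632 nm).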
Tau FP inhib: qHTS for Inhibitors of Tau Fibril Formation, Fluorescence Polarization. Potency, µM (top dose mostly 57.7 µM), without a hit: top-dose activity, negative = inhibition, usual class: inhibitors. K18 P301L tau heparin fibrillization, Alexa594 FP, 6 h. AID 1468, 2008. Microtubule-associated protein tau (Homo sapiens), P10636. 280,000 compounds, 0.39% hits; note: nearly all actives have a fitted effect of over 55% in size
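Compound effects on tau fibrillization are measured by Alexa 594 fluorescence polarization (ex 555, em 632 nm). K18 P301L tau is used at 15 uM with 0.24 uM labeled tracer, and 20 uM heparin induces aggregation over 6 hr at 37 C.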
Tau fluor counter: Counterscreen qHTS for Inhibitors of Tau Fibril Formation, Fluorescence Polarization; tau K18 P301L Alexa594 fluorescence, heparin fibrillization; Potency, µM (series often up to 57.7 µM), without a hit: top-dose activity change, negative = decrease; 280,000 compounds, 0.93% hits; note: nearly all actives have a fitted effect of over 55% in size
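Human tau K18 P301L (15 uM unlabeled, 0.24 uM Alexa 594-labeled) in 100 mM sodium acetate pH 7 with 20 uM heparin, 6 hr at 37 C. ThT 30 uM added, 1 hr ambient; Alexa 594 FP and total fluorescence read at 555/632 nm.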
TRb-SRC2 inh: qHTS for Inhibitors of the Interaction of Thyroid Hormone Receptor and Steroid Receptor Coregulator 2 | Thyroid hormone receptor beta (Homo sapiens), P10828 | TRbeta-SRC2 peptide binding, fluorescence polarization; receptor liganded with 1 µM T3 | Potency, µM (highest dose often 106 µM), for the others: top-dose activity change, negative = inhibition, hits mostly inhibitors | 280,000 compounds, 0.065% hits | AID 1469, 2008;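 note: plate controls were bound peptide for no effect and peptide without receptor for full effect; nearly all actives have a fitted effect of over 50% in size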
Target sequence (P10828 whole entry, looked up): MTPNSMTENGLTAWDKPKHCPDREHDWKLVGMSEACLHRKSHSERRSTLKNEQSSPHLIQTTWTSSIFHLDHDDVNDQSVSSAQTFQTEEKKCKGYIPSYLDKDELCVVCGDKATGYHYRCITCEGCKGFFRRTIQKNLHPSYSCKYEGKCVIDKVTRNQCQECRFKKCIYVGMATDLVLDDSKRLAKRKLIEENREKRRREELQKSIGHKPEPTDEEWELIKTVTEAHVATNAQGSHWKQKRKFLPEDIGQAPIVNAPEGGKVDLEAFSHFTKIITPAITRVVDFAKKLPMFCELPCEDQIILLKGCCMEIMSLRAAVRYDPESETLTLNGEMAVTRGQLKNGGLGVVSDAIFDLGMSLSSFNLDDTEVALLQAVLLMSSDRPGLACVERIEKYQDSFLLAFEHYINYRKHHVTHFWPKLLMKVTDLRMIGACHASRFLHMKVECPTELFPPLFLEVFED
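Human TRb LBD (0.6 uM) plus Texas Red-labeled SRC2 peptide (20 nM), 1uM T3, 5% DMSO, 5 hr at ambient temperature. Decreased polarization (555/632 nm) flags inhibition; data normalized to free and bound peptide controls.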
Numbers without * were called inactive; ? = inconclusive; . = no result given; ! = a repeat was not active; [ ] = dose if it differs, or a comment. Rows were chosen to be rich in hits. Some 3% of all compounds tested hit in one or more screens of this group. Unless noted, calls come from the whole dose curve; as a rule, active = well fitted curve in the direction sought with a large enough effect; inconclusive = small, poorly fitted or top-dose-only effect, or another doubt; inactive = no such curve, though single readings can be large; an effect the other way counts as inactive or inconclusive. Unless noted, % is set by controls: 0 for no effect and ±100 for the full control effect; potency is the fitted concentration of half-maximal effect.

SMILES	Tau fibril ThT	TR SRC2 fluor cs	Tau FP inhib	Tau fluor counter	TRb-SRC2 inh
O=C(NNC(=S)Nc1ccc(OC(F)F)cc1)c1cc2c(s1)CCCC2	?	631µM*[quencher]	8%	?	-13%
Cc1cc(NC(=O)c2cc(-c3ccco3)on2)n(-c2ccccc2)n1	-13%	-1%	-2%	-2%	-16%
COC(=O)CCCC1=CC2=CC(=O)C(C)(OC(=O)c3cccs3)C(=O)C2=CN1CCc1ccccn1 (stereo unspecified)	11µM*!	-2%[11.2 µM]	?	-9%[11.6 µM]	-3%[11.2 µM]
NC(=S)n1[nH]c(-c2ccc([N+](=O)[O-])cc2)c(N=Nc2ccc(O)cc2)c1=O	3.2µM*	-3%	15%	?	-4%
CCOC(=O)c1c(N)sc2c1CCSC2	25µM*	-3%	-14%	?	3%
CC1(C)CC(=O)C(CC2C(=O)CC(C)(C)CC2=O)C(=O)C1	10µM*	0%	?	?	1%
CC(Oc1ccccc1)C(=O)OCc1cc(=O)n2nc(C(C)C)sc2n1 (stereo unspecified)	-5%	?	3%	-4%	-1%
CCOC(=O)Cc1cc(=O)n2[nH]c(-c3ccccc3)c(-c3ccccc3)c2n1	-2%	5%	8%	-5%	26%
CC(C)Cn1cc(C(=O)N2CCOCC2)c2c3ccccc3n(C)c2c1=O	-8%	-5%	-6%	-18%	4%
O=C(O)c1ccc(NC2=C/C(=N/S(=O)(=O)c3ccccc3)c3ccccc3C2=O)cc1	14µM*	-9%	?	?	?
CC[C@H]1O[C@]2(CC[C@@H]1C)C[C@@H]1C[C@@H](C/C=C(\C)C[C@@H](C)/C=C/C=C3CO[C@@H]4[C@H](O)C(C)=C[C@@H](C(=O)O1)[C@]34O)O2	.	-6%[201 µM]	.	.	3%[201 µM]
COc1cccc(/C=C/C(=O)Nc2ccc3[nH]c(=O)[nH]c3c2)c1	2%	-4%	-1%	-8%	7%
COc1cc(OC)c(NC(=S)Nc2cc(Cl)cc(Cl)c2)cc1Cl	?	-1%	3%	25µM*[quencher]	-9%
COc1ccc2c(c1)Cc1sc(NC(=O)c3ccccc3C)nc1-2	?	0.0028µM*[quencher]	-11%	?	-12%
Cc1ccc(-c2noc(CN(C3CCCCC3)S(=O)(=O)c3ccc(F)cc3)n2)cc1	-1%	-8%	?	-24%	4%
COc1ccc(/C=N/NC(=O)c2cccc([N+](=O)[O-])c2)cc1OC(=O)c1ccc(C)cc1	-11%	-1%	-1%	?	8%
Cc1nc(NC(=O)c2ccccc2)sc1-c1csc(Nc2ccc(F)cc2)n1	11µM*	3%	?	14µM*[quencher]	6%
CC(=O)N1CCc2cc(S(=O)(=O)NC(Cc3ccccc3)C(=O)Nc3ccc(C)cc3C)ccc21 (stereo unspecified)	-10%	0%	-2%	-13%	-2%
O=C(Cc1ccccc1)N/N=C/C=C/c1ccccc1[N+](=O)[O-]	-4%	0%	-12%	-3%	-7%
COC(=O)c1cc(NC(C)=O)ccc1N1CCOCC1	-2%	-3%	-5%	-6%	-3%
CCOC(=O)C1=C(C)OC2(O)c3ccccc3C(=O)C12O (stereo unspecified)	2µM*	-1%	1.4µM*	-16%	-29%
CCN(CC)c1ccc(NC(=S)Nc2ccc(F)cc2)cc1	13µM*	0%	?	?	?
CC(C)CCNC(=O)c1ccc2c(c1)N(Cc1ccccc1F)C(=O)c1ccccc1S2=O (stereo unspecified)	5%	1%	-7%	-23%	-6%
Cc1cc(O)c(C(C)(C)C)cc1Sc1cc(C(C)(C)C)c(O)cc1C	.	-4%[201 µM]	.	.	7%[201 µM]
Cc1cc(=O)[nH]c(N/N=C/C2=C(N3CCOCC3)C(=C\c3ccc(Cl)cc3)/CC2)n1	22µM*	0%	2%	-14%	7%
SMILES	Tau fibril ThT	TR SRC2 fluor cs	Tau FP inhib	Tau fluor counter	TRb-SRC2 inh
COc1ccc(OC)c(-c2c3cc(O)c(=O)cc-3oc3cc(O)c(O)cc23)c1	3.2µM*	45µM*[fluorescent]	16µM*	?	25µM*
CCc1ccc2occ(CC(=O)Nc3c(C(=O)Nc4ccc(Cl)cc4)oc4ccccc34)c2c1	-2%	?	?	?	-5%
Oc1c(CN2CCc3ccccc3C2)cc(Cl)c2cccnc12	?	2%	-3%	-29%	-12%
COc1ccccc1CNC(=O)C1CCN(S(=O)(=O)c2c(C)noc2/C=C/c2c(C)cc(C)cc2C)CC1	0%	1%	-6%	-8%	3%
COc1ccc2nc(N=Nc3c(O)ccc4ccccc34)sc2c1	2.8µM*	0%	-4%	?	-3%
CCn1c(=O)n(-c2ccc(F)c(Cl)c2)c(=O)c2c3c(sc21)CN(C(C)=O)CC3	-7%	4%	-5%	-15%	3%
COc1ccc(-n2c(C)cc(/C=C3\C(=O)NN(c4ccccc4)C3=O)c2C)cc1	?	-1%	9%	-30%	-3%
COc1ccc(CC(=O)Nc2ccc3nc(N4CCCCC4)cc(C)c3c2)cc1	?	-3%	3%	13µM*[quencher]	-5%
CN=c1scc(C)n1/N=C/c1cc(Br)c(O)c(OC)c1	13µM*	-4%	6%	?	10%
CCOc1ccccc1-c1c2cc(O)c(=O)cc-2oc2cc(O)c(O)cc12	?	3%	14µM*	17%	-6%
COc1ccccc1Nc1nc(-c2ccc3c(c2)NC(=O)CO3)cs1	14µM*	-8%	6%	11µM*[quencher]	-3%
O=C(Nc1ccc(Br)c(C(F)(F)F)c1)c1ccc(C(F)(F)F)cc1	.	-1%	22µM*	-28%	-4%
O=C(NN=C1CCN(Cc2ccccc2)CC1)c1ccccc1O	?	-6%	-3%	-21%	3%
CC(=O)Nc1ccn(C2CC3OCC(NC(=O)C(NC(=O)OC(C)(C)C)C(C)OCc4ccccc4)C3O2)c(=O)n1 (stereo unspecified)	.	-1%	.	.	-11%
NC(=O)c1cccc(N=Cc2cc(Cl)cc(Cl)c2O)c1	1%	-5%	11%	4%	-5%
CCn1c2ccccc2c2cc(NC(=O)COC(=O)c3cccc(S(=O)(=O)NC)c3)ccc21	?	1%	1%	10µM*[quencher]	4%
Cc1ccc(C(=O)/C=C/c2c[nH]c3ccccc23)cc1	?	-5%	-14%	14µM*[quencher]	-15%
CC(C)c1ccc(NC(=O)c2ccc(CN3CC(=O)N4CCCCC4C3=O)cc2)cc1 (stereo unspecified)	-16%	0%	0%	-20%	-12%
CCn1cc(S(=O)(=O)c2cc(C)cc(C)c2)c(=O)c2cc(F)c(N3CCN(c4ccccc4)CC3)cc21	-13%	3%	6%	-16%	0%
CC(C)Cn1cc(NC(=O)N2CCN(c3cccc(C(F)(F)F)c3)CC2)c2ccccc2c1=O	?	-5%	5%	-9%	0%
